The source made the active and inactive calls.
Experiments:
[1] = E. coli DRC41 culture turbidity changes, primary screen, E. coli filamentation inducer project, strain DRC41, OD650, 48 h (AID 1152);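 further: E. coli MC1000 strain DRC41 lacking acrAB efflux pump and sulA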; conditions: E. coli DRC41 (acrAB sulA), higher = more signal, called active from +8 up or from −8 down
[2] = small-molecule binders of probe aLefty1, primary screen, biochemical, small-molecule microarray, 635/667 nm fluorescence (AID 1153); conditions: higher = more signal;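 further: score merges spot fluorescence with signal-to-noise ratio from the scanned slide images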
[3] = PSAC antagonists in infected red cells, primary screen, cell-based, P. falciparum Indochina, OD700, 1 h (AID 1154); conditions: P. falciparum Indochina infected RBC osmotic lysis, higher = more signal, called active from +8 up or from −8 down
[4] = PSAC antagonists in infected red cells, primary screen, cell-based, P. falciparum Indochina, OD700, 2 h (AID 1155);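 further: lysis reports solute entry through the parasite surface anion channel PSAC; channel blockers reduce lysis of infected cells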; conditions: P. falciparum Indochina infected erythrocytes, osmotic lysis OD700; higher = more signal, called active from +8 up or from −8 down
[5] = osmotic lysis modulators in infected erythrocytes, primary screen, PSAC antagonist project, cell-based, P. falciparum Indochina, OD700, 3 h (AID 1156); conditions: higher = more signal, called active from +8 up or from −8 down
[6] = PSAC antagonists in infected red cells, primary screen, cell-based, P. falciparum Indochina, OD700, 18 h (AID 1157); conditions: P. falciparum Indochina infected erythrocytes, osmotic lysis OD700, 18 h; higher = more signal, called active from +8 up or from −8 down
[7] = modulators of S6 phosphorylation in cells, primary screen, cell-based, A549, cytoblot, luminescence, serum-stimulated (AID 1158); conditions: A549 phospho-S6 cytoblot, 5 h, higher = more signal;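 further: serum-stimulated A549 lung adenocarcinoma cells; signal is phosphorylated S6 detected by cytoblot immunostaining with HRP secondary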
[8] = molecular target: NADPH oxidase 2 (Homo sapiens) (UniProt P04839); assay: NOX2-dependent H2O2 signal modulators, primary screen, NOX inhibitor project, cell-based, HEK293-NOX2, PMA-stimulated, Amplex Red fluorescence (AID 1159); conditions: 45 min, higher = more signal, called active from +8 up or from −8 down; further: test concentration not given here
Sequence of NADPH oxidase 2 (Homo sapiens) (P04839 whole entry, looked up): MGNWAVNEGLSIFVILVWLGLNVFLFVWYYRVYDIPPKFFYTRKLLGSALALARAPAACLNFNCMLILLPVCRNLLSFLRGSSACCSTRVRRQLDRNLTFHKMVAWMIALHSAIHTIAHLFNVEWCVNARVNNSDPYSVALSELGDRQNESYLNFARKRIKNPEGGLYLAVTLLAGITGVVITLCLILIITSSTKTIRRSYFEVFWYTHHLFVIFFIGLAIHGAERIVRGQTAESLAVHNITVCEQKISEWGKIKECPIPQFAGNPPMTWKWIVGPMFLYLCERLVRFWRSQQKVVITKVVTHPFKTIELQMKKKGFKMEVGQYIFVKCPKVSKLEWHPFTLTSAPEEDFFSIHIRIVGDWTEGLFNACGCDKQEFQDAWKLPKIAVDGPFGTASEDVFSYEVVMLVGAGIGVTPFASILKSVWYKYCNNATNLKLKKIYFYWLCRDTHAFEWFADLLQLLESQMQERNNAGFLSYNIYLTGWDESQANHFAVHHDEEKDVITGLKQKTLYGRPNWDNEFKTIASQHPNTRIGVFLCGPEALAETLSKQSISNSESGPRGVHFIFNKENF

[9] = molecular target: NADPH oxidase 4 (Homo sapiens) (UniProt Q9NPH5); assay: NOX4-dependent H2O2 signal modulators, primary screen, NOX inhibitor project, cell-based, HEK293-NOX4, tetracycline-induced, Amplex Red fluorescence (AID 1160); conditions: 45 min, higher = more signal, called active from +8 up or from −8 down
Sequence of NADPH oxidase 4 (Homo sapiens) (Q9NPH5 whole entry, looked up): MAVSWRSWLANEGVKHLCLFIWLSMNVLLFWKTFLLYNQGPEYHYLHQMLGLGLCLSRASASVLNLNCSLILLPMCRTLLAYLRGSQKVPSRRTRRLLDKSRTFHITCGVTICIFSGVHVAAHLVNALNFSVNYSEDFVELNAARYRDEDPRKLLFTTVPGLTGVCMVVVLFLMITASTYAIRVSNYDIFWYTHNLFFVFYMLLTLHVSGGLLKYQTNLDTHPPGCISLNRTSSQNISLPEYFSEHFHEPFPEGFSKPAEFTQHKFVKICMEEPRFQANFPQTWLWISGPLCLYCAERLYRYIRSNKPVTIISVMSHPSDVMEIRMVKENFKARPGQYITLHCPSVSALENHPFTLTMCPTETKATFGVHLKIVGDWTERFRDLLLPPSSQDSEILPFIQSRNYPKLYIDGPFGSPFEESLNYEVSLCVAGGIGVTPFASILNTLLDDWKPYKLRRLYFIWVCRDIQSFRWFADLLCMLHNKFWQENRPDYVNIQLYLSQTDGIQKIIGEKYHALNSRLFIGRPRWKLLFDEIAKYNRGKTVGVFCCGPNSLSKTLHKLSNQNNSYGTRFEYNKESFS

[10] = molecular target: NADPH oxidase 5 (Homo sapiens) (UniProt Q96PH1); assay: NOX5-dependent H2O2 signal modulators, primary screen, NOX inhibitor project, cell-based, HEK293-NOX5, Amplex Red fluorescence (AID 1161); conditions: HEK293-NOX5, ionomycin, 45 min, higher = more signal
Sequence of NADPH oxidase 5 (Homo sapiens) (Q96PH1 whole entry, looked up): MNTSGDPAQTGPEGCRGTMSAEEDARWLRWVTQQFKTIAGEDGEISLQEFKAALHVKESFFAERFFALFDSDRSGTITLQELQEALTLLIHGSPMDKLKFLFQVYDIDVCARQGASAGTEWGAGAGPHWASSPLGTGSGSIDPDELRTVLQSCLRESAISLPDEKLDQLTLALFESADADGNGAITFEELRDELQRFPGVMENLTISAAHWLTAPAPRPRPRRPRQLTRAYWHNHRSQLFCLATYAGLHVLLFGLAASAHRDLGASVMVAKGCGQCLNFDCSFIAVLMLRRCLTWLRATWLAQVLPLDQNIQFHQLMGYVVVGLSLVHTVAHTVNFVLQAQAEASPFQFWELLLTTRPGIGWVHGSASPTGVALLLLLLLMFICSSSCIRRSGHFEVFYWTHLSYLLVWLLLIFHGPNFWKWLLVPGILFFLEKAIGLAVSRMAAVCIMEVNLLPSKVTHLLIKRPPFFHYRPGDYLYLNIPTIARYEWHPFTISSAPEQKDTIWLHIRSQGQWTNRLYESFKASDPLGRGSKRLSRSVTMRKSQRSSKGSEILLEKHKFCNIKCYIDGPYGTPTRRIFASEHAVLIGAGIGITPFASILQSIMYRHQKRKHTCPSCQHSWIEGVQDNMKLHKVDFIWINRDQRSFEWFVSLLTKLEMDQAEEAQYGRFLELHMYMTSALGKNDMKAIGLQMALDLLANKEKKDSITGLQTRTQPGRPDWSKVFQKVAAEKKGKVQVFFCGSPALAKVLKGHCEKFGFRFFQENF

[11] = A549 cell viability effects, profiling panel, calcein-AM fluorescence, 48 h, basal (AID 1162); conditions: higher = more signal; further: test concentration not given here
[12] = adipocyte viability effects, profiling panel, cell-based, 3T3-L1 adipocytes, calcein-AM fluorescence, 48 h, basal (AID 1163); conditions: 3T3-L1 adipocytes viability, higher = more signal; further: test concentration not given here
[13] = HepG2 cell viability effects, profiling panel, calcein-AM fluorescence, 48 h, basal (AID 1164); conditions: higher = more signal; further: test concentration not given here
[14] = MM1S cell viability effects, profiling panel, calcein-AM fluorescence, 48 h, basal (AID 1165); conditions: higher = more signal;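 further: viability of MM1S multiple myeloma cells under basal unstimulated conditions; test concentration not given here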
[15] = basal RPMI8226 viability, no added stimulus, profiling panel, cell-based, calcein-AM fluorescence, 48 h, PK04 Diversity Set (AID 1166); conditions: RPMI8226 myeloma viability, higher = more signal;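 further: cells grown under basal conditions without added stimulus; test concentration not given here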
[16] = basal HepG2 mitochondrial membrane potential changes, profiling panel, cell-based, JC-1 fluorescence, 24 h, 100 nL compound (AID 1167); conditions: higher = more signal; further: test concentration not given here
[17] = basal 3T3-L1 adipocyte mitochondrial potential changes, profiling panel, cell-based, JC-1 fluorescence, 3T3-L1 adipocytes, 24 h, 100 nL compound (AID 1168); conditions: JC-1 mitochondrial fluorescence, higher = more signal, called active from +8 up or from −8 down; further: test concentration not given here
[18] = basal RPMI8226 mitochondrial membrane potential changes, profiling panel, cell-based, JC-1 fluorescence, 24 h, 100 nL compound (AID 1169); conditions: RPMI8226 myeloma, JC-1 mitochondrial potential fluorescence, higher = more signal; further: test concentration not given here
[19] = basal MM1S mitochondrial membrane potential changes, profiling panel, cell-based, JC-1 fluorescence, 24 h, 100 nL compound (AID 1170); conditions: higher = more signal; further: test concentration not given here
[20] = A549 lung cancer cell viability effects, profiling panel, resazurin fluorescence, 24 h, PK04 Diversity Set (AID 1171); conditions: higher = more signal, called active from +8 up or from −8 down; further: test concentration not given here

Compound | z-score [1] | composite z-score [2] | z-score [3] | z-score [4] | z-score [5] | z-score [6] | z-score [7] | z-score [8] | z-score [9] | z-score [10] | z-score [11] | z-score [12] | z-score [13] | z-score [14] | z-score [15] | z-score [16] | z-score [17] | z-score [18] | z-score [19] | z-score [20]
CC=CC(O)C1C=CC2C(=O)N(c3ccccc3)C(=O)C2N1Nc1ccc([N+](=O)[O-])cc1 (stereo not given) | -1 (inactive) | 0.0378 | 8.61 (active) | 1.61 (inactive) | 0.457 (inactive) | 0.876 (inactive) | -0.701 | -0.095 (inactive) | -1.91 (inactive) | -0.909 | -0.972 | -1.3 | 0.196 | 0.459 | 0.471 | -0.653 | 0.207 (inactive) | 0.592 | -1.01 | -0.0977 (inactive)
C=CCC(OC(C)=O)[C@@H]1[C@@H](N(Cc2cc3ccccc3o2)C(=O)Cc2ccc(F)cc2)c2cc(OCCCO)ccc2N1C(=O)c1ccc2ccccc2n1 (stereo not given in full) | -0.548 (inactive) | -0.0984 | 1.05 (inactive) | 0.213 (inactive) | -0.627 (inactive) | -0.0096 (inactive) | -0.53 | 0.259 (inactive) | 0.642 (inactive) | 1.28 | -0.153 | 1.2 | 1.09 | 0.466 | -0.553 | 1.72 | -0.528 (inactive) | -0.131 | 0.288 | 0.642 (inactive)
COC(=O)[C@@]1(Cc2ccc(OC)cc2)[C@H]2c3cc(C(=O)N(C)C)n(Cc4ccccc4)c3C[C@H]2CN1C(=O)c1ccccc1 | -1.25 (inactive) | 0.748 | 0.49 (inactive) | 0.194 (inactive) | -1.39 (inactive) | 0.594 (inactive) | 0.686 | -1.52 (inactive) | -1.09 (inactive) | 2.49 | 0.0457 | 0.245 | -2.3 | -2.27 | -2.17 | 2.45 | -0.45 (inactive) | -0.398 | -1.85 | 0.616 (inactive)
CCOC(=O)[C@H]1C/C=C/C[C@H](C(=O)OCC)C(=O)O[C@H]2[C@@H](OC)O[C@H](CO)[C@@H](OC(=O)Nc3ccc(OC)cc3)[C@@H]2OC1=O | 1.04 (inactive) | 0.104 | 0.736 (inactive) | -0.0928 (inactive) | -0.0986 (inactive) | 0.385 (inactive) | -0.0056 | -2.43 (inactive) | -1.29 (inactive) | -1.99 | 2.98 | 0.202 | 1.12 | -0.465 | -0.274 | 1.89 | 1.84 (inactive) | -0.292 | -0.998 | -1.29 (inactive)
CO[C@H]1O[C@H](CO)[C@@H](OC(=O)Nc2ccc(Oc3ccccc3)cc2)[C@H](OC(=O)Nc2ccccc2-c2ccccc2)[C@@H]1OC(=O)Nc1ccccc1-c1ccccc1 | 0.963 (inactive) | 0.361 | 0.484 (inactive) | 1.04 (inactive) | 0.228 (inactive) | 0.766 (inactive) | 0.322 | 2.06 (inactive) | 0.707 (inactive) | 0.356 | -0.0685 | 0.0358 | -0.61 | -0.443 | -0.612 | 0.319 | 2.46 (inactive) | -1.13 | 0.267 | -0.41 (inactive)
CCCCC(=C=CC[C@@H](O)c1ccc(OCCO)cc1)C[C@@H](O)COCc1ccccc1 | 1.98 (inactive) | 0.596 | 16.5 (active) | 1.73 (inactive) | -0.0577 (inactive) | -0.237 (inactive) | 1.95 | -2.67 (inactive) | -0.61 (inactive) | -2.45 | 2.64 | 0.716 | 2.15 | -1.35 | -0.586 | 0.605 | -0.0104 (inactive) | 0.178 | -1.18 | 0.812 (inactive)
COc1cc2c(cc1OC)CN(C(=O)[C@@H]1[C@H]3C(=O)O[C@H](c4ccccc4)[C@H](c4ccccc4)N3[C@H](c3ccccc3OCCO)[C@@]13C(=O)Nc1ccc(C#CC4(O)CCCCCC4)cc13)CC2 | 2.01 (inactive) | -0.2 | 3.46 (inactive) | 2.47 (inactive) | 1.26 (inactive) | 2.21 (inactive) | 0.454 | 1.73 (inactive) | 0.934 (inactive) | 2.25 | 0.74 | -0.277 | 0.711 | -0.292 | -1.88 | -0.612 | 1.3 (inactive) | -0.792 | -1.31 | -0.373 (inactive)
O=C1c2ccccc2[C@@]2(Cc3ccccc3N(C3CC3)C2=O)[C@H](c2ccc(CO)cc2)N1C1CCCCC1 | -0.301 (inactive) | -0.0066 | 0.667 (inactive) | -0.0557 (inactive) | 0.181 (inactive) | 0.181 (inactive) | -0.0814 | 0.112 (inactive) | -1.7 (inactive) | -1.45 | -0.506 | -0.621 | -0.578 | -0.258 | -2.4 | -0.266 | -0.971 (inactive) | 0.818 | 0.144 | -0.179 (inactive)
CC(C)N1CC=CC23O[C@@H]4C=CCCOC(=O)C4[C@H]2C(=O)N(CCO)[C@@H]3C1=O (stereo not given in full) | 2.1 (inactive) | -0.357 | 0.326 (inactive) | 0.568 (inactive) | 1.03 (inactive) | 0.406 (inactive) | 0.468 | 1.37 (inactive) | 0.509 (inactive) | 1.54 | -0.555 | -0.0175 | -2.03 | 0.506 | 0.0275 | -0.333 | 0.5 (inactive) | 1 | 0.862 | 1.06 (inactive)

Reference: PubChem BioAssay
